Growth data for 27 compounds are collected here from PubChem BioAssay (NCI).

What all share (test): NCI-60 one-dose screen, 48 h (100 = growth as untreated, 0 = no growth, -100 = all killed)
What all share (conditions): 10 µM unless noted

The subject of assay [1] is NCI-H23 lung.
The subject of assay [2] is NCI-H226 lung.
Assay [3] concerns NCI-H322M lung.
For assay [4], the system named is HOP-62 NSCLC.
Assay [5] deals with NCI-H460 lung.
Assay [6] concerns HOP-92 NSCLC.
The test system of assay [7] is NCI-H522 lung.
Assay [8] relates to A549/ATCC NSCLC.
Assay [9] relates to 786-0 renal.
The subject of assay [10] is COLO 205 colon.

This is part of a sample that, as a whole, favours compounds with a hit. Of some 83,000 tested, about 20% had one in any assay.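 Cell lines were cultured in 96-well plates, exposed to a single compound concentration, and assessed for percent growth 48 hours later.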 Values without a mark were called inactive. Activity calls are given as the source filed them. Rule for the calls: active = growth percent below 10; inactive = the rest.

For the compound `COc1ncc(-c2ccc3ncnc(Nc4cccc(Cl)c4)c3c2)cc1NS(=O)(=O)CCN1CCOCC1`, the growth in [1] was 21.4%; in assay [2], 22.3%; in assay [3], -17.1% (active); in assay [4], 17.5%; in [5], 10.3%; in assay [6], -26.3% (active). Moreover, the growth is 14% in assay [7], -4.57% (active) in assay [8], 10.5% in [9] and -6.87% (active) in assay [10].

For `O=C(c1ccncc1)N1N=C(c2ccc(Cl)cc2)CC1c1c[nH]c2ccccc12` (stereo not given), the growth in [1] was 85.9%; in [2], 82.7%; in assay [3], 96.3%; in assay [4], 75.1%; in assay [5], 96.8%; in [6], 94.7%. The growth in assay [7] is 80.8%; in [8], 95%; in assay [9], 104%; in assay [10], 97.9%.

Consider `COc1ccccc1CNCCCN1C(=O)c2ccc3c4c(ccc(c24)C1=O)C(=O)N(CCCNCCCCNCCCCN)C3=O`, for which the growth was 6.63% (active) in [1]; 27% in [2]; -21.5% (active) in assay [3]; 22.2% in assay [4]; 0.275% (active) in assay [5]; -6.2% (active) in assay [6]. The growth was -40.8% (active) in assay [7], -3.81% (active) in assay [8], 23.3% in assay [9] and -45.4% (active) in assay [10].

`O=[N+]([O-])c1cc(S(=O)(=O)OCC2CO2)ccc1Cl` (stereo not given): the growth was 96% in [1]; 110% in assay [2]; 82.2% in assay [3]; 111% in [4]; 109% in [5]; 125% in assay [6]. Also, the growth in [7] is 85.9%; in assay [8], 101%; in assay [9] it was 106%; in [10], 117%.

With `COc1cc(-c2csc(NC(=O)c3cc(C(F)(F)F)cc(C(F)(F)F)c3)n2)cc(OC)c1OC`, the growth was -10.2% (active) in assay [1]; 23.6% in assay [2]; 32.7% in [3]; 46.4% in [4]; 13.8% in assay [5]; -10.6% (active) in [6]. Also, the growth is 3.92% (active) in assay [7], 26.3% in assay [8], 41.6% in [9] and 37.7% in assay [10].

In the case of `CCN1C(=O)N(CC)C2Nn3c(s/c(=C4\C(=O)N(C5CCCC5)c5ccccc54)c3=O)=NC21` (stereo not given), the growth was 53.9% in [1]; 91.8% in assay [2]; 94.8% in [3]; 50% in assay [4]; 43.9% in [5]; 67.4% in [6]. For the same compound, the growth in [7] was 28%; in assay [8], 54.4%; in assay [9] it was 63.6%; in assay [10], 26.2%.

As to `CCCCNC(=O)NS(=O)(=O)c1ccc(N2N=C(c3ccc(C)cc3C)CC2c2ccc(OC)cc2)cc1` (stereo not given), the growth in [1] was 65.4%; in assay [2] it was 86.7%; in [3], 90.6%; in assay [4], 92%; in assay [5] it was 48.3%; in [6], 75.1%. Further, the growth in assay [7] was 54.4%; in assay [8], 38.4%; in [9], 61.3%; in assay [10] it was 93.5%.

On to `O=C(O)Cc1ccc2c(c1)Cc1cccnc1O2`, for which the growth is 98.9% in assay [1]; 91.7% in assay [2]; 109% in assay [3]; 106% in assay [4]; 105% in [5]; 112% in assay [6]. In addition, the growth was 95.7% in assay [7], 96.1% in assay [8], 98% in assay [9] and 111% in [10].

In the case of `Nc1c(C(=O)Nc2c(Cl)cccc2Cl)sc2nc3c(cc12)CCCCC3`, the growth in assay [1] is 78.4%; in assay [2], 61.8%; in assay [3] it was 85.4%; in assay [4] it was 53.9%; in assay [5] it was 54.9%; in assay [6] it was 59.4%. The growth in [7] is 40.1%; in assay [8], 50.3%; in assay [9] it was 59.8%; in assay [10], 45.3%.

With `CCN(Cc1ccccc1)c1ccc(SC#N)cc1`, the growth in assay [1] was 80.6%; in assay [2], 112%; in assay [3], 91.6%; in assay [4] it was 118%; in [5], 90%; in [6] it was 53.4%. Further, the growth in assay [7] is -26.7% (active); in [8] it was 102%; in [9], 73.4%; in assay [10] it was 50.4%.

`Cc1cccc2cc(/C=C/C(=O)/C=C/c3ccc(Cl)cc3)c(=O)[nH]c12`: the growth in assay [1] is 62.8%; in assay [2] it was 62.1%; in assay [3], 88.8%; in [4] it was 64.6%; in [5], 73.1%; in [6], 96.3%. Also, the growth was 48.4% in assay [7], 65.6% in [8], 14.5% in assay [9] and 37.8% in assay [10].

For `CCn1c(=O)c2c(=O)c3c4c(oc3oc2c2ccccc21)C(=O)c1ccccc1C4=O`, the growth is 66.8% in assay [1]; 99.4% in assay [2]; 97.7% in [3]; 80.3% in assay [4]; 83.7% in [5]; 50.8% in [6]. In addition, the growth in assay [7] was 65.5%; in [8], 82.4%; in [9], 105%; in assay [10] it was 110%.

As for `CCn1cc(C(=O)O)c(=O)c2cc(F)c(N3CCN(S(=O)(=O)c4c(C)cc(C)cc4C)CC3)cc21`, the growth in assay [1] is 77.7%; in assay [2], 87.4%; in [3] it was 83.5%; in [4], 71.5%; in [5], 82.8%; in assay [6], 76.9%. In addition, the growth in [7] is 86.5%; in assay [8], 78%; in assay [9], 102%; in assay [10], 93.2%.

Regarding `Nc1ccc(S(=O)(=O)c2ccc(Cl)cc2)cc1`, the growth is 97.9% in assay [1]; 98% in assay [2]; 91.4% in assay [3]; 97.8% in [4]; 96% in assay [5]; 93.4% in assay [6]. Besides, the growth in [7] was 89.7%; in assay [8], 86.6%; in assay [9], 99%; in assay [10], 109%.

In the case of `COc1ccc(C(=O)/C=C/c2cc(C(=O)c3cc(OC)c(OC)c(OC)c3)ccc2OC)cc1`, the growth was 72.9% in assay [1]; 90.7% in assay [2]; 91.5% in [3]; 100% in assay [4]; 88.6% in assay [5]; 70.5% in assay [6]. The growth in assay [7] is -0.114% (active); in [8], 85.3%; in assay [9], 89.4%; in assay [10], 75.9%.

With `Cc1ccc(S(=O)(=O)NCCCNc2nccc(-c3c(-c4ccccc4)nc4sccn34)n2)cc1`, the growth was 76.2% in assay [1]; 49.4% in assay [2]; 78.4% in [3]; 124% in [4]; 52% in assay [5]; 93.8% in assay [6]. Besides, the growth in [7] is 54.1%; in assay [8], 58.4%; in [9] it was 38.7%; in assay [10], 46.6%.

As to `COc1ccc(-c2nc3sccn3c2-c2ccnc(NCCCNS(=O)(=O)c3ccc(C)cc3)n2)cc1`, the growth in assay [1] was 26.6%; in [2], 13.7%; in assay [3], 65%; in [4], 86.5%; in [5], 40%; in assay [6], 67.5%. Further, the growth in [7] is 21.4%; in assay [8] it was 38.8%; in assay [9], 43.6%; in [10], 11.5%.

In the case of `Cc1cc(Cl)ccc1OC(C)C(=O)Nc1nnc(C2CC2)s1` (stereo not given), the growth was 76.7% in assay [1]; 98.5% in [2]; 124% in [3]; 94.7% in assay [4]; 114% in [5]; 81.3% in assay [6]. For the same compound, the growth in [7] was 94.6%; in assay [8], 86.3%; in assay [9] it was 92.7%; in [10] it was 105%.

Turning to `O=S=Nc1ccc([N+](=O)[O-])cc1`, the growth in assay [1] is 95%; in [2], 108%; in [3], 95%; in [4] it was 89.6%; in [5], 102%; in assay [6] it was 107%. Besides, the growth was 81.5% in [7], 78.8% in assay [8], 92.1% in [9] and 106% in assay [10].

As for `N#CC1=C(N)n2nc(-c3ccncc3)nc2NC1c1cccc2ccccc12` (stereo not given), the growth was 90.4% in assay [1]; 78.3% in assay [2]; 106% in [3]; 88.2% in [4]; 100% in assay [5]; 40.4% in assay [6]. In addition, the growth is 75.2% in assay [7], 92.4% in [8], 88% in assay [9] and 106% in assay [10].

Turning to `O=Nc1c(-c2c(O)[nH]c3ccc([N+](=O)[O-])cc23)[nH]c2ccc(O)cc12`, the growth in assay [1] was 3.19% (active); in assay [2] it was -4.7% (active); in assay [3] it was 7.21% (active); in assay [4], -9.77% (active); in assay [5], -28.5% (active); in [6], -3.1% (active). The growth in assay [7] was -79.1% (active); in assay [8], 10.6%; in [9], 4.21% (active); in assay [10], 65.8%.

Turning to `Cc1ccc2nc(-c3c(N)n[nH]c3CCCO)[nH]c(=O)c2c1`, the growth was 105% in assay [1]; 97.5% in assay [2]; 107% in assay [3]; 92.1% in assay [4]; 110% in assay [5]; 82.8% in assay [6]. For the same compound, the growth is 114% in [7], 103% in [8], 101% in [9] and 105% in assay [10].

As for `COc1cc2nc(SCc3cc(OC)c(OC)c(OC)c3)n(Cc3ccccc3)c(=O)c2cc1OC`, the growth in [1] is 20.5%; in [2] it was 49.7%; in assay [3] it was 45.4%; in [4], 41.4%; in assay [5], 22.3%; in assay [6], 62.7%. For the same compound, the growth was -33% (active) in assay [7], 36.9% in assay [8], 36.8% in assay [9] and 7.38% (active) in assay [10].

In the case of `COc1ccc(Cn2c(SC)nc(=O)n(Cc3ccc(Cl)cc3)c2=O)cc1`, the growth in [1] is 93.7%; in assay [2] it was 106%; in assay [3], 90.2%; in assay [4], 94.6%; in assay [5], 103%; in assay [6] it was 90%. The growth in [7] was 93.9%; in assay [8], 87.9%; in assay [9] it was 98.7%; in [10] it was 98.8%.

As for `CCC(c1cccc(Br)c1)C(C(=O)O)c1ccc(OC)cc1` (stereo not given), the growth in assay [1] was 102%; in [2] it was 108%; in assay [3], 111%; in assay [4] it was 96.1%; in assay [5], 107%; in assay [6] it was 93.6%. Further, the growth is 91.5% in assay [7], 102% in assay [8], 104% in [9] and 120% in assay [10].

On to `COC(=O)c1cc(-c2cccs2)c(C#N)c(N)c1C#N`, for which the growth in assay [1] is 96.7%; in assay [2], 101%; in assay [3] it was 99.8%; in [4], 90.3%; in assay [5], 104%; in assay [6] it was 94.2%. For the same compound, the growth in [7] was 95.4%; in [8], 101%; in assay [9] it was 100%; in assay [10], 109%.

For `COc1cc(Cn2c(SCC(=O)Nc3ccc(Cl)cc3)nc3ccccc3c2=O)cc(OC)c1OC`, the growth is 73% in assay [1]; 39.1% in assay [2]; 64.4% in assay [3]; 54% in assay [4]; 17.7% in assay [5]; -20.8% (active) in assay [6]. The growth in assay [7] was 40.9%; in assay [8], 64.9%; in assay [9], -11% (active); in [10], 92.9%.
